# Records with an inconclusive call do not appear. Where a call stands in place of a potency, no number is given. Active and inactive are the calls of the source. Unless noted, calls follow the shape of the full dose curve.
# Columns and labels:
# [1] = biological target: Peroxisome proliferator-activated receptor delta (Homo sapiens) (UniProt Q03181); test: qHTS assay for small molecule agonists of peroxisome proliferator-activated receptor delta signaling (AID 588534)
# Summary of the method: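 Cell-based beta-lactamase reporter assay run in agonist mode: cells seeded and incubated 5 hrs at 37 C, compounds added and incubated 18 hrs at 37 C. CCF4 dye fluorescence read after 2 hrs at RT; EC50 and efficacy from Hill fits.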
# [2] = biological target: Peroxisome proliferator-activated receptor gamma (Homo sapiens) (UniProt P37231); test: qHTS assay for small molecule agonists of peroxisome proliferator-activated receptor gamma signaling (AID 588536; active = well fitted curve in the direction sought with a large enough effect in the signal ratio, with a control signal flat, not every such curve was filed as active; the % refers to the signal ratio)
# Peroxisome proliferator-activated receptor gamma (Homo sapiens), sequence (P37231 whole entry, looked up): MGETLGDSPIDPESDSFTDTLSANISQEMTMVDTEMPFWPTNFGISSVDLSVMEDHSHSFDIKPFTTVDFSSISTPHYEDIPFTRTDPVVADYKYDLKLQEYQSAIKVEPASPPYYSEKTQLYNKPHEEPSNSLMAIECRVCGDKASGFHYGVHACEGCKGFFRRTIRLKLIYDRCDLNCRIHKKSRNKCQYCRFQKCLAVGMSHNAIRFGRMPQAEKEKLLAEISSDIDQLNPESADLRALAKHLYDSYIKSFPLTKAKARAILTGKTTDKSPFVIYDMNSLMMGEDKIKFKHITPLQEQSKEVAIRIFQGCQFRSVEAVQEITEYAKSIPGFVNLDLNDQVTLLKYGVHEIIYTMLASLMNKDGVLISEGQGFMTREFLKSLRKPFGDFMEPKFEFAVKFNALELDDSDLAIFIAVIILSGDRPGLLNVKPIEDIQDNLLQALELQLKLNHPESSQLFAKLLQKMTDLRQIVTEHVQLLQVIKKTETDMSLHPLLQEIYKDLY
# Summary of the method: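 HEK293 UAS-bla reporter line, 1% charcoal/dextran FBS; titration, 16 h, 37 C; CCF4 loading 2 h RT; fluorescence 460/530 nm. Normalized to rosiglitazone 2 uM = 100%, DMSO = 0%.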
# [3] = biological target: Peroxisome proliferator-activated receptor gamma (Homo sapiens) (UniProt P37231); test: qHTS assay for small molecule antagonists of peroxisome proliferator-activated receptor gamma signaling (AID 588537; active = well fitted inhibition curve with a large enough effect in the signal ratio, with a control signal flat, not every such curve was filed as active; the % refers to the signal ratio;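 also: reporter cells co-stimulated with 50 nM rosiglitazone agonist during compound treatment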)
# Summary of the method: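 Step one: plate 3000 HEK293 UAS-bla cells per well in medium with 1% stripped serum and hold 6-6.5 h at 37 C. Step two: add compound and 50 nM agonist for 16 h. Step three: CCF4 loading, fluorescence read.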
# [4] = biological target: Vitamin D3 receptor (Homo sapiens) (UniProt P11473); test: qHTS assay for small molecule antagonists of vitamin D receptor signaling (AID 588541);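 also: receptor activated by calcitriol during compound treatment; series mostly up to about 77 µM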
# Vitamin D3 receptor (Homo sapiens), sequence (P11473 whole entry, looked up): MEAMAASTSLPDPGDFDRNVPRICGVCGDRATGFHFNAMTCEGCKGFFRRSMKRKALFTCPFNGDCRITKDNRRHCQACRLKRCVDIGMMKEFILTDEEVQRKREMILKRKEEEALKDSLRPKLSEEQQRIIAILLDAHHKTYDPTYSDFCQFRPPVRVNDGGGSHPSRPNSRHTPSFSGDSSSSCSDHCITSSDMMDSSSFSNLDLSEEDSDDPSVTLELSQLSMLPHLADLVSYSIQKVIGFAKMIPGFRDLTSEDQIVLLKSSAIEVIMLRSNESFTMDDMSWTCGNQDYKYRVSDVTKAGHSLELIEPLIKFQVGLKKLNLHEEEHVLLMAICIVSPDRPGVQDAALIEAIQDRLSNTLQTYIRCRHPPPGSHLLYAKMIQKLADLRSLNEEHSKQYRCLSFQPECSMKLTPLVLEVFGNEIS
# Summary of the method: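 VDR-UAS-bla HEK293T cells in 2% charcoal-stripped FBS were stimulated with 1-alpha,25-dihydroxyvitamin D3 (3 nM final) plus compound for 16 h at 37 C. The beta-lactamase CCF4 readout was normalized to 50 nM agonist and DMSO, and Hill fits gave IC50.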
# [5] = biological target: Vitamin D3 receptor (Homo sapiens) (UniProt P11473); test: qHTS assay for small molecule agonists of vitamin D receptor signaling (AID 588543)
# Summary of the method: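 Reporter cells (HEK293T, VDR-UAS-bla) were seeded in medium with 2% charcoal-stripped serum and incubated 5 h, then compounds in concentration series were added for 16 h at 37 °C. Stimulation was scaled between DMSO basal and 50 nM 1α,25-dihydroxyvitamin D3.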
# [6] = qHTS assay for small molecule agonists of retinoid X receptor alpha signaling (AID 588544); details: HEK293T RXRa-UAS-bla, beta-lactamase reporter, 18 h; 530 nm emission
# [7] = biological target: Retinoic acid receptor RXR-alpha (Homo sapiens) (UniProt P19793); test: as above
# Retinoic acid receptor RXR-alpha (Homo sapiens), sequence (P19793 whole entry, looked up): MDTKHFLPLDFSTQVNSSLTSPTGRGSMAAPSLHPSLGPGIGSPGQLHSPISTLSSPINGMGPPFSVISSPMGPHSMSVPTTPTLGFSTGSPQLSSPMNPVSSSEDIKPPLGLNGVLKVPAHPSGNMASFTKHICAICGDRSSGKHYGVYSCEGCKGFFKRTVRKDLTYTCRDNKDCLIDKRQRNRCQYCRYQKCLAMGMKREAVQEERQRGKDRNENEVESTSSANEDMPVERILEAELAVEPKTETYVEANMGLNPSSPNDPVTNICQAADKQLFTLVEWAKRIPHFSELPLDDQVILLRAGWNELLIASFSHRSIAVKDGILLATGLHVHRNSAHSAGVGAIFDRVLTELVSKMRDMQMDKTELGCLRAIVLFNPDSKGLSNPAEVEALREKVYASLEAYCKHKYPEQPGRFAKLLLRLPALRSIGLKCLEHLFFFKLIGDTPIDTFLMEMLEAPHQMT
# [8] = qHTS assay for small molecule antagonists of retinoid X receptor alpha signaling (AID 588546; active = well fitted inhibition curve with a large enough effect in the signal ratio, with a control signal flat, not every such curve was filed as active; the % refers to the signal ratio;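 also: cells stimulated with 9-cis-retinoic acid as agonist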); details: HEK293T RXRa-UAS-bla, beta-lactamase ratio, antagonist mode; measured here: W530 green channel, cytotoxicity proxy
# Summary of the method: (§1)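 Beta-lactamase reporter inhibition, read as CCF4 fluorescence ratio (ex 405, em 460/530 nm) after 2 h at RT. HEK293T UAS-bla cells, 2500/well, were stimulated with 9-cis-RA at 500 or 100 nM final alongside test compound for 18 h at 37 C.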
# [9] = biological target: Retinoic acid receptor RXR-alpha (Homo sapiens) (UniProt P19793); test: as above; details: HEK293T RXRa-UAS-bla, beta-lactamase ratio, antagonist mode
# Summary of the method: as §1
# [10] = qHTS assay for small molecule agonists of the antioxidant response element (ARE) signaling pathway (AID 651741; active = well fitted activation curve with a large enough effect in the signal ratio; the % refers to the signal ratio)
# Summary of the method: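 HepG2 ARE-bla cells plated at 2,000 cells/well and incubated 5 h at 37 C/5% CO2 received 23 nL compound in DMSO. After 16 h at 37 C, LiveBLAzer B/G FRET substrate was applied for 2 h at room temperature and fluorescence read.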
# [11] = qHTS assay for small molecule activators of the p53 signaling pathway (AID 651743; active = well fitted activation curve with a large enough effect in the signal ratio, not every such curve was filed as active; the % refers to the signal ratio; also: series mostly up to about 92 µM); details: HCT-116 p53RE-bla, beta-lactamase FRET ratio, 16 h; activation: stronger effect = higher value
# Summary of the method: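 HCT-116 p53RE-bla, 4,000 cells/well; 5 h settle; cpd/DMSO 16 h, 37 C; LiveBLAzer B/G 2 h RT; fluorescence intensity.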
# [12] = qHTS assay for environmental chemicals that activate the Aryl hydrocarbon Receptor (AhR) signaling pathway (AID 651777; active = well fitted curve in the direction sought with a large enough effect; an effect the other way counts as inactive or inconclusive; also: nearly all actives have a fitted effect of over 15% in size); details: 1A2-DRE human hepatoma cells, luciferase, 24 h; activation: stronger effect = higher value
# Summary of the method: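 Luminescence read-out: One-Glo added for 30 min at RT after 24 hr compound treatment (37 C, 5% CO2) of human hepatoma cells expressing a DRE/CYP1A2 promoter–luciferase reporter; increased signal indicates AhR activation.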
# [13] = biological target: Peroxisome proliferator-activated receptor alpha (Homo sapiens) (UniProt Q07869); test: qHTS assay for small molecule agonists of the peroxisome proliferator-activated receptor alpha (PPARalpha) signaling pathway (AID 651778; active = well fitted curve in the direction sought with a large enough effect; an effect the other way counts as inactive or inconclusive); details: PathHunter PPARalpha complementation, chemiluminescence, 6 h; max response: stronger effect = higher value
# Peroxisome proliferator-activated receptor alpha (Homo sapiens), sequence (Q07869 whole entry, looked up, the tested form may be a part): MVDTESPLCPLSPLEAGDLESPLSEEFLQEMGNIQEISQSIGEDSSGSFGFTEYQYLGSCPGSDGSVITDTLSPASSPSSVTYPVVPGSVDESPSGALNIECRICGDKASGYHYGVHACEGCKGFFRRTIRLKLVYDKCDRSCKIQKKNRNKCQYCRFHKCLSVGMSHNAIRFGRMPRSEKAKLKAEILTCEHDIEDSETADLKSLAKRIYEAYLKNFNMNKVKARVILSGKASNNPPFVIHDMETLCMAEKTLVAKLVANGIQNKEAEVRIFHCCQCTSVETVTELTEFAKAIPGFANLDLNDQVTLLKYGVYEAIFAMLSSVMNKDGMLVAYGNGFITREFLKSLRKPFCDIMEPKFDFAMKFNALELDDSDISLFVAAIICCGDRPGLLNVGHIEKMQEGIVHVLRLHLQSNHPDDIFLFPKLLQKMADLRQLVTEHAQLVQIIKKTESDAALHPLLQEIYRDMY
# Summary of the method: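 Enzyme-fragment complementation assay in which ligand-bound PPARalpha translocates and forms an active enzyme that generates chemiluminescence. Cells were plated overnight, exposed to compound for 6 hr at 37 C, and then given detection reagent for 60 min at room temperature.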
# [14] = qHTS assay for small molecule agonists of the antioxidant response element (ARE) signaling pathway measured by Nrf2-dependant transcriptional activity (AID 720636; active = well fitted curve in the direction sought with a large enough effect in the repeat runs; an effect the other way counts as inactive or inconclusive;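 also: HepG2 cells with an ARE-driven luciferase reporter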)
# Summary of the method: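 HepG2 ARE-luc reporter line, 1% dialyzed FBS; 6 hr attachment at 37 C, compound pinned in, 16 hr at 37 C/5% CO2; ONE-Glo, 30 min RT, luminescence read.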
# [15] = qHTS assay for small molecule agonists of the antioxidant response element (ARE) signaling pathway measured by Nrf2-dependant transcriptional activity - cell viability counter screen (AID 720653; active = well fitted curve in the direction sought with a large enough effect in the repeat runs; an effect the other way counts as inactive or inconclusive); details: ARE-bla HepG2 viability, CellTiter-Glo ATP luminescence, 16 h; max response: stronger effect = lower value
# Summary of the method: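 ARE-bla HepG2 cells treated with compounds for 16 h at 37C; this counter screen measures viability as intracellular ATP by CellTiter-Glo luminescence after 30 min at room temperature.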
# [16] = qHTS assay for cell viability of HEK293 cells (AID 743288; active = well fitted curve in the direction sought with a large enough effect; an effect the other way counts as inactive or inconclusive; also: nearly all actives have a fitted effect of over 50% in size); details: ATP luminescence (CellTiter-Glo), 18 h; max response: stronger effect = lower value
# Summary of the method: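 HEK293 parental, 2,000 cells/well; ≥5 h pre-incubation 37 C; pintool compound addition; 18 h, 37 C; CellTiter-Glo 30 min RT; luminescence read.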
# [17] = biological target: Nuclear receptor subfamily 1 group I member 2 (Rattus norvegicus) (UniProt Q9R1A7); test: qHTS assay for small molecule activators of the rat pregnane X receptor (rPXR) signaling pathway (AID 651751; call rule not given here); details: rPXR reporter cells, luciferase (One-Glo), 24 h
# Nuclear receptor subfamily 1 group I member 2 (Rattus norvegicus), sequence (Q9R1A7 whole entry, looked up): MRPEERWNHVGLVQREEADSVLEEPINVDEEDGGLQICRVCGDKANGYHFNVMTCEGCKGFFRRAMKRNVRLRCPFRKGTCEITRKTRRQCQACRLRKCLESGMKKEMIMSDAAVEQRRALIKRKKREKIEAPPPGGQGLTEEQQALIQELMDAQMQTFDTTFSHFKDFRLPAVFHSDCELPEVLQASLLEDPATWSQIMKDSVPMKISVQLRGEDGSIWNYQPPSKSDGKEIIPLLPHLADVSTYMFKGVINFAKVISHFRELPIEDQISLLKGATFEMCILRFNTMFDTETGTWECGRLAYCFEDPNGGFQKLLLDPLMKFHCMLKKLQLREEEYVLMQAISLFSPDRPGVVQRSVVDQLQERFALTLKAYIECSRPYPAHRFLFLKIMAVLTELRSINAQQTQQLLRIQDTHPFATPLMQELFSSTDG
# [18] = qHTS assay for small molecule activators of the human pregnane X receptor (PXR) signaling pathway (AID 720659; call rule not given here)
# [19] = biological target: Cytochrome P450 3A4 (Homo sapiens) (UniProt P08684); test: qHTS Assay for Inhibitors and Substrates of Cytochrome P450 3A4 (AID 884; active = well fitted curve in the direction sought with a large enough effect; an effect the other way counts as inactive or inconclusive; also: potency is read from the fitted curve at half-maximal effect; nearly all actives have a fitted effect of over 50% in size)
# Cytochrome P450 3A4 (Homo sapiens), sequence (P08684 whole entry, looked up): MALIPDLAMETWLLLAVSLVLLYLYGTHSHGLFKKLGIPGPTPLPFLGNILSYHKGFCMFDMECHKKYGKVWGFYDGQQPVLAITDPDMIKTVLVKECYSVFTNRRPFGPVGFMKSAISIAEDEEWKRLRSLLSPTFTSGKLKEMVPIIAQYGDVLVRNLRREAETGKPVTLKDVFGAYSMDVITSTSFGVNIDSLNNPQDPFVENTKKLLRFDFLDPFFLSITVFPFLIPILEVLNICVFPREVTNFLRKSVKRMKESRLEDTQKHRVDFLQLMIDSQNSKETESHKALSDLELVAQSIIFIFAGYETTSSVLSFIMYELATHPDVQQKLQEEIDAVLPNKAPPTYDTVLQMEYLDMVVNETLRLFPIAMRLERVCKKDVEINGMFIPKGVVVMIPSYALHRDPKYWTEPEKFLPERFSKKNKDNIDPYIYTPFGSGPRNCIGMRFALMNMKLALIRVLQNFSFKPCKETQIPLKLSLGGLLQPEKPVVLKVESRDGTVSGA
# Summary of the method: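 20 nM human CYP3A4 with 25 uM Luciferin-PPXE (at KM) in 200 mM KPO4, preincubated 10 min with compound; NADPH regeneration started a 60 min RT reaction. Luciferin detected by luminescence, normalized to 57 uM ketoconazole as full inhibition.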
# [20] = biological target: Cytochrome P450 3A4 (Homo sapiens) (UniProt P08684); test: qHTS Assay for Activators of Cytochrome P450 3A4 (AID 885; active = well fitted curve in the direction sought with a large enough effect; an effect the other way counts as inactive or inconclusive; also: nearly all actives have a fitted effect of over 65% in size)
# Summary of the method: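 Quantitative HTS format: compounds preincubated with 20nM human CYP3A4 and Luciferin-PPXE substrate at KM, reaction started by NADPH regeneration, stopped after 60 min, luciferase luminescence read 20 min later.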
# Peroxisome proliferator-activated receptor delta (Homo sapiens), sequence (Q03181 whole entry, looked up): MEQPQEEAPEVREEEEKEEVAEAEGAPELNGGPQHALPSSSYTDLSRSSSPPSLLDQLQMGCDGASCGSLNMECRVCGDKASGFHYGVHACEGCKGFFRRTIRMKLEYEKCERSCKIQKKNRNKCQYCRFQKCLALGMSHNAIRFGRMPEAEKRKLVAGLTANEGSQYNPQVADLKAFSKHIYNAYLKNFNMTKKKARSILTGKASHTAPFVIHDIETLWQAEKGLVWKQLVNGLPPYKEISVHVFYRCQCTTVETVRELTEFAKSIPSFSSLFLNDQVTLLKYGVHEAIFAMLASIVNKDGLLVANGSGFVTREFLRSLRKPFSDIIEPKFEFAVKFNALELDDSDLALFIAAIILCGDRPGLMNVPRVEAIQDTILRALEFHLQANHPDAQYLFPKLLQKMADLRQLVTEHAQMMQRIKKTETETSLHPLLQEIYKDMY
smiles,measurement,setting,value
CC/C=C/C#N,outcome,[1],inactive
C=C(C)C(=O)OCC[N+](C)(C)C,outcome,[1],inactive
NC(=O)c1cccc([N+](=O)[O-])c1,outcome,[1],inactive
Cc1cccc([N+](=O)[O-])c1C,outcome,[1],inactive
COc1c(Cl)ccc(Cl)c1C(=O)O,outcome,[1],inactive
Nc1ccc(F)cc1F,outcome,[1],inactive
COCCO,outcome,[1],inactive
NC(=O)c1ccc([N+](=O)[O-])cc1,outcome,[1],inactive
C1CCC2OC2C1 (centres undefined),outcome,[1],inactive
O=C1OC2(c3cc(Br)c(O)c(Br)c3Oc3c2cc(Br)c(O)c3Br)c2c(Cl)c(Cl)c(Cl)c(Cl)c21,outcome,[1],inactive
CCCCCCCCCCCCCC(=O)OC,outcome,[1],inactive
Oc1ccc(O)c2c(O)cccc12,outcome,[1],inactive
C1CCCNCC1,outcome,[1],inactive
CCCC=O,outcome,[1],inactive
C=CC(=O)OCCOc1ccccc1,outcome,[1],inactive
Nc1nc(CC(=O)O)cs1,outcome,[1],inactive
CC1(C)CC(OC(=O)CCCCCCCCC(=O)OC2CC(C)(C)NC(C)(C)C2)CC(C)(C)N1,outcome,[1],inactive
Clc1ccc(Cl)c(Cl)c1Cl,outcome,[1],inactive
C[C@]12CC[C@@H]3c4ccc(O)cc4CC[C@H]3[C@@H]1CC[C@H]2O,outcome,[1],inactive
O=Cc1c(Cl)cccc1Cl,outcome,[1],inactive
CC(CCl)OC(C)CCl (centres undefined),outcome,[1],inactive
CCN(Cc1cccc(S(=O)(=O)O)c1)c1ccc(C(=C2C=CC(=[N+](CC)Cc3cccc(S(=O)(=O)[O-])c3)C=C2)c2ccccc2)cc1,outcome,[1],inactive
Brc1ccc(Oc2ccc(Br)cc2)cc1,outcome,[1],inactive
CSC(=O)c1cccc2nnsc12,outcome,[1],inactive
O=[N+]([O-])c1ccc2nc[nH]c2c1,outcome,[1],inactive
CCCCC(CC)COC(C)=O (centres undefined),outcome,[1],inactive
C=CCCCC,outcome,[1],inactive
Cc1ccc2c(c1)C(=O)OC2=O,outcome,[1],inactive
Cc1cc(Cl)ccc1N=CN(C)C,outcome,[1],inactive
same,Potency,[2],inactive
same,Potency,[3],inactive
same,Potency,[4],inactive
same,outcome,[5],inactive
same,max response,[6],-2.15%
same,Potency,[7],inactive
same,max response,[8],-3.88%
same,max response,[9],-16.2% (inactive)
same,Potency,[10],inactive
same,activation,[11],0.7% (inactive)
same,activation,[12],1.22% (inactive)
same,max response,[13],-0.583% (inactive)
same,Potency,[14],inactive
same,max response,[15],-12.3% (inactive)
same,max response,[16],-10.1% (inactive)
same,max response,[17],1.62% (inactive)
same,outcome,[18],inactive
O=C1c2c(O)ccc([N+](=O)[O-])c2C(=O)c2c([N+](=O)[O-])ccc(O)c21,Potency,[19],7.94 µM (active)
same,Potency,[20],inactive
same,outcome,[1],inactive
